What all share (assay): NCI-60 one-dose screen, 48 h (100 = growth as untreated, 0 = no growth, -100 = all killed)
Common to all, as to conditions: 10 µM unless noted

Assay [1] relates to SK-MEL-2 melanoma.
In assay [2] the test system is EKVX NSCLC.
Assay [3] has as its system SN12C renal.
For assay [4], the system named is UO-31 renal.
The subject of assay [5] is TK-10 renal.
Assay [6] has as its system ACHN renal.
Assay [7] has as its system CAKI-1 renal.
Assay [8] concerns A498 renal.
Assay [9] relates to CCRF-CEM leukemia.
Assay [10] concerns MOLT-4 leukemia.
Assay [11] deals with SR leukemia.
Assay [12] deals with RPMI-8226 leukemia.
Assay [13] deals with OVCAR-8 ovarian.
The subject of assay [14] is OVCAR-5 ovarian.
Assay [15] has as its system OVCAR-4 ovarian.
The test system of assay [16] is SK-OV-3 ovarian.
Assay [17] concerns IGROV1 ovarian.
For assay [18], the system named is OVCAR-3 ovarian.
In assay [19] the test system is HS 578T breast.
Assay [20] concerns NCI/ADR-RES ovarian.

SMILES strings stand for the structures. Compounds without any hit were thinned out: in the full panel of roughly 83,000, 20% have a hit.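 96-well plates, one dose, 48 hours. Percent growth reported; active if below 10.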 Values without a mark were called inactive. Active and inactive are the calls of the source.

From PubChem BioAssay (NCI) come the findings set out here.

In the case of `CCOC(=O)c1ccc(NC(=S)NC(=O)c2ccc(NC(=O)C(C)C)cc2OC)cc1`, the growth in assay [1] was 48.5%; in [2], 36.1%; in [3] it was 73.8%; in [4], 51.7%; in assay [5] it was 85.7%; in [6], 64.6%. The growth was 53.7% in [7]; 86.7% in assay [8]; 9.79% (active) in assay [9]; -60.3% (active) in assay [10]; 0.956% (active) in assay [11]; 0.989% (active) in assay [12]. The growth in assay [13] was 35.1%; in assay [14] it was 90.1%; in assay [15], 27.2%; in [16], 100%; in [17], 64.5%; in assay [18], 57.4%. Further, the growth is 86.7% in [19] and 23% in assay [20].
Take `ClC(Cn1ncc2c(Nc3cccc(Br)c3)nc(SCCN3CCOCC3)nc21)c1ccc(Br)cc1` (stereo not given): the growth in assay [1] is -11.9% (active); in assay [2] it was 16.5%; in [3] it was 26.2%; in [4], -65.7% (active); in assay [5] it was 40.9%; in assay [6], 7.98% (active). The growth in assay [7] is -28% (active); in assay [8], 31.7%; in assay [9], -6.03% (active); in [10], -34.3% (active); in [11], -26.7% (active); in assay [12], 1.13% (active). Also, the growth is 10.2% in assay [13]; 18.1% in [14]; 34.6% in assay [15]; 19.4% in assay [16]; 28.3% in assay [17]; 33.2% in assay [18]. Also, the growth in [19] was -19.9% (active); in [20], 0.769% (active).
Regarding `COc1ccc(C2=Nc3c(N)nc(N)nc3NC(c3ccc(Oc4nc(Nc5ccc(F)cc5)nc(N(C)C)n4)c(OC)c3)C2)cc1` (stereo not given), the growth in [1] was 92.4%; in assay [2], 67.2%; in [3], 90.2%; in assay [4], 52.5%; in assay [5], 86.4%; in [6] it was 99%. For the same compound, the growth in [7] was 58%; in [8] it was 68.9%; in [9], 50.1%; in [10], 18.4%; in assay [11], -29.4% (active); in assay [12] it was 36.2%. The growth was 81.7% in assay [13]; 108% in assay [14]; 48.4% in [15]; 93.2% in [16]; 63.5% in assay [17]; 82.5% in assay [18]. The results for the growth in assay [19] and in assay [20] were 37.6% and 62.7%, respectively.
For `COc1ccc(S(=O)(=O)Nc2ccc(-c3ccc4c(c3)NC(=O)/C4=C\c3ccc[nH]3)cc2)cc1OC`, the growth was 46.6% in assay [1]; -27.8% (active) in assay [2]; -0.885% (active) in assay [3]; 54.7% in [4]; 11.7% in assay [5]; -31.4% (active) in [6]. Moreover, the growth in [7] is -11% (active); in assay [8], 121%; in [9], 58.6%; in assay [10] it was 49%; in assay [11] it was 8.03% (active); in [12] it was 39.4%. Also, the growth is 1.66% (active) in assay [13]; 18.5% in assay [14]; 8.08% (active) in assay [15]; 27.1% in assay [16]; 29.3% in [17]; 57.2% in [18]. Besides, the growth in assay [19] was 23.4%; in assay [20] it was 22.1%.
As to `Cn1cc(-c2cc3nc(-c4cn(C)c5ncccc45)cc(N)n3n2)c2cc(F)ccc21`, the growth in assay [1] was 83.9%; in assay [2] it was 69.8%; in [3], 51.2%; in [4], 52.6%; in [5], 74.6%; in [6] it was 17.6%. Further, the growth in assay [7] was 12.8%; in assay [8] it was 138%; in assay [9], 38.6%; in [10], 55.5%; in assay [11], -31.3% (active); in assay [12], 38.1%. Besides, the growth in [13] was 11.5%; in assay [14], 47.9%; in [15], 20.2%; in assay [16], 24.4%; in assay [17], 31.9%; in [18], 43.9%. Further, the figures for the growth in assay [19] and in assay [20] were 47.2% and 28.3%, respectively.
Consider `COc1ccc(C2=NN(C(=O)[C@H]3[C@@H](c4ccco4)c4sc(=O)[nH]c4S[C@@H]3C)C(c3ccc4ccccc4c3)C2)cc1` (stereo not given in full), for which the growth in [1] was 32.3%; in assay [2], 23.2%; in assay [3], 39%; in [4] it was 19.5%; in assay [5], 50.4%; in [6] it was 16%. The growth in assay [7] was 20.7%; in assay [8], 102%; in assay [9], 6.09% (active); in assay [10], 12%; in assay [11], 24.8%; in [12] it was 8.59% (active). Besides, the growth is 28% in assay [13]; 42.9% in assay [14]; 49.2% in assay [15]; 84.6% in [16]; 45.6% in assay [17]; 31% in assay [18]. Besides, the growth in assay [19] was 29.6%; in assay [20], 26.7%.
On to `Cc1ccc(C(=O)Nc2cc(-c3ccncc3)cc(C(F)(F)F)c2)cc1C#Cc1cnc2cccnn12`, for which the growth in [1] is 37.9%; in assay [2] it was 64.3%; in assay [3] it was 34.8%; in [4], 31.4%; in assay [5] it was 63.7%; in [6], 46.6%. Further, the growth is 40.8% in assay [7]; 48.9% in assay [8]; 30% in [9]; 31.3% in assay [10]; -11.9% (active) in assay [11]; 20% in assay [12]. In addition, the growth is 50.4% in assay [13]; 53.5% in assay [14]; 63.5% in [15]; 127% in [16]; 54.4% in [17]; 95.6% in assay [18]. The growth in assay [19] was 23%; in [20], 50.2%.
Turning to `OC1CCC(Cn2c(C(F)(F)F)cc3c(Cl)ncnc32)CC1` (stereo not given), the growth in assay [1] is -89.4% (active); in assay [2], 65.7%; in assay [3] it was 18.5%; in [4], -80.2% (active); in assay [5], 105%; in assay [6], -86.5% (active). The growth in assay [7] is 53.1%; in [8] it was 119%; in assay [9] it was -7.23% (active); in assay [10], -43.5% (active); in assay [11], -58.9% (active); in assay [12], 84.9%. In addition, the growth in [13] was -4.04% (active); in assay [14] it was 94.6%; in assay [15], -19.9% (active); in assay [16] it was 57.7%; in assay [17], -85.7% (active); in [18], -25.1% (active). Also, the growth in [19] is -35.7% (active); in [20] it was 51.8%.
For the compound `COc1ccc(N=Nc2c(N)nn3c(-c4ccc(OC)c(OC)c4)ccnc23)cc1`, the growth is 103% in assay [1]; 103% in assay [2]; 88.5% in assay [3]; 108% in assay [4]; 88.6% in assay [5]; 77.4% in assay [6]. For the same compound, the growth in [7] is -60.2% (active); in assay [8] it was 95.7%; in assay [9], 86.9%; in assay [10], 100%; in assay [11] it was 77.7%; in assay [12], 65.6%. Also, the growth in [13] was 78.8%; in [14], 87.1%; in [15], 95.5%; in [16], 56.4%; in assay [17], 95.4%; in [18] it was 109%. In addition, the growth in assay [19] is 98.4%; in [20] it was 79.2%.
`CCC1(OC(=O)c2ccccc2SSCCOC(=O)CCCCC2SCC3NC(=O)NC32)C(=O)OCc2c1cc1n(c2=O)Cc2cc3ccccc3nc2-1` (stereo not given): the growth in assay [1] was 103%; in [2] it was 52.1%; in assay [3], 32.3%; in assay [4], 38.4%; in [5] it was 94.8%; in [6], 20.3%. The growth in assay [7] is 10.5%; in assay [8], 104%; in assay [9], 9.01% (active); in assay [10] it was 21.8%; in assay [11], 3.84% (active); in assay [12] it was 33.1%. In addition, the growth was 37.4% in assay [13]; 97% in [14]; 66% in assay [15]; 46.3% in [16]; 75.3% in assay [17]; 72.7% in assay [18]. Further, the growth in [19] is 82.9%; in [20], 24.2%.
In the case of `CCOC(=O)/C(F)=C/C1CC1C1CCN(C(=O)OC(C)(C)C)CC1` (stereo not given), the growth in assay [1] was 110%; in assay [2] it was 74.4%; in assay [3], 62.6%; in assay [4], 81.6%; in assay [5], 104%; in [6], 97.4%. In addition, the growth in assay [7] is 93.7%; in assay [8] it was 127%; in [9] it was 104%; in assay [10], 106%; in assay [11], 89.6%; in assay [12], 102%. Further, the growth was 103% in assay [13]; 111% in [14]; 94.8% in assay [15]; 110% in assay [16]; 106% in assay [17]; 111% in assay [18]. The values for the growth in assay [19] and in [20] were 110% and 100%, respectively.
Take `OCCn1cc(-c2nc3ccc4[nH]ncc4c3c3c2CCCC3)cn1`: the growth in assay [1] was 43.3%; in assay [2] it was 32.8%; in [3], 36.7%; in assay [4], 22.3%; in assay [5], 16.5%; in [6], 16.3%. Also, the growth in [7] was 1.75% (active); in assay [8], -3.55% (active); in [9], 48.4%; in assay [10], 31.2%; in assay [11], -3.53% (active); in assay [12], 31.4%. Further, the growth was 44.7% in assay [13]; 97.8% in assay [14]; 64.2% in [15]; 14.6% in assay [16]; 52% in [17]; 58.8% in [18]. Also, the growth in [19] is 21.6%; in assay [20] it was 76.8%.
For `COc1ccc(-c2nnc3c(/C=C/c4ccc(Br)cc4)nc4ccccc4n23)cc1`, the growth is 92.9% in assay [1]; 54% in assay [2]; -22.7% (active) in [3]; 41.1% in [4]; 99.4% in [5]; 23% in assay [6]. The growth in assay [7] is 27.8%; in assay [8], 92.6%; in assay [9], 8.22% (active); in [10] it was 1.9% (active); in assay [11], -19.4% (active); in assay [12], 21.2%. Besides, the growth in [13] is 46.1%; in assay [14] it was 79.7%; in [15], 52.9%; in [16], 112%; in assay [17], 47.8%; in [18], 15.1%. The results for the growth in [19] and in assay [20] were 81.6% and 67.5%, respectively.
As to `COc1ccc(-c2cc(C(=O)N=Nc3c(O)[nH]c4ccc(Cl)cc34)c3ccccc3n2)cc1OC`, the growth in assay [1] is 102%; in assay [2], 90.1%; in assay [3], 96.4%; in [4], 81.8%; in assay [5], 116%; in assay [6], 105%. The growth in [7] was 95.2%; in [8] it was 167%; in assay [9], 112%; in [10] it was 118%; in [11], 103%; in assay [12] it was 119%. Moreover, the growth in assay [13] is 110%; in [14], 104%; in assay [15] it was 116%; in assay [16] it was 154%; in [17], 93%; in [18] it was 118%. The growth in assay [19] is 110%; in [20], 98.2%.
